Assay outcomes as filed in PubChem BioAssay.
The full list was thinned out, with hits kept by preference.
KDM5B inh = inhibitors of human KDM5B histone demethylase. KDM5B demethylase, FDH-coupled NADH fluorescence (FDH is formaldehyde dehydrogenase). Q9UGL1. 220,000 tested, 2.6% active. Potency, µM (highest dose often 57.7 µM), most hits filed as inhibitors; active = well fitted inhibition curve with a large enough effect; note: nearly all actives have a fitted effect of over 70% in size
Target sequence (Q9UGL1 whole entry, looked up): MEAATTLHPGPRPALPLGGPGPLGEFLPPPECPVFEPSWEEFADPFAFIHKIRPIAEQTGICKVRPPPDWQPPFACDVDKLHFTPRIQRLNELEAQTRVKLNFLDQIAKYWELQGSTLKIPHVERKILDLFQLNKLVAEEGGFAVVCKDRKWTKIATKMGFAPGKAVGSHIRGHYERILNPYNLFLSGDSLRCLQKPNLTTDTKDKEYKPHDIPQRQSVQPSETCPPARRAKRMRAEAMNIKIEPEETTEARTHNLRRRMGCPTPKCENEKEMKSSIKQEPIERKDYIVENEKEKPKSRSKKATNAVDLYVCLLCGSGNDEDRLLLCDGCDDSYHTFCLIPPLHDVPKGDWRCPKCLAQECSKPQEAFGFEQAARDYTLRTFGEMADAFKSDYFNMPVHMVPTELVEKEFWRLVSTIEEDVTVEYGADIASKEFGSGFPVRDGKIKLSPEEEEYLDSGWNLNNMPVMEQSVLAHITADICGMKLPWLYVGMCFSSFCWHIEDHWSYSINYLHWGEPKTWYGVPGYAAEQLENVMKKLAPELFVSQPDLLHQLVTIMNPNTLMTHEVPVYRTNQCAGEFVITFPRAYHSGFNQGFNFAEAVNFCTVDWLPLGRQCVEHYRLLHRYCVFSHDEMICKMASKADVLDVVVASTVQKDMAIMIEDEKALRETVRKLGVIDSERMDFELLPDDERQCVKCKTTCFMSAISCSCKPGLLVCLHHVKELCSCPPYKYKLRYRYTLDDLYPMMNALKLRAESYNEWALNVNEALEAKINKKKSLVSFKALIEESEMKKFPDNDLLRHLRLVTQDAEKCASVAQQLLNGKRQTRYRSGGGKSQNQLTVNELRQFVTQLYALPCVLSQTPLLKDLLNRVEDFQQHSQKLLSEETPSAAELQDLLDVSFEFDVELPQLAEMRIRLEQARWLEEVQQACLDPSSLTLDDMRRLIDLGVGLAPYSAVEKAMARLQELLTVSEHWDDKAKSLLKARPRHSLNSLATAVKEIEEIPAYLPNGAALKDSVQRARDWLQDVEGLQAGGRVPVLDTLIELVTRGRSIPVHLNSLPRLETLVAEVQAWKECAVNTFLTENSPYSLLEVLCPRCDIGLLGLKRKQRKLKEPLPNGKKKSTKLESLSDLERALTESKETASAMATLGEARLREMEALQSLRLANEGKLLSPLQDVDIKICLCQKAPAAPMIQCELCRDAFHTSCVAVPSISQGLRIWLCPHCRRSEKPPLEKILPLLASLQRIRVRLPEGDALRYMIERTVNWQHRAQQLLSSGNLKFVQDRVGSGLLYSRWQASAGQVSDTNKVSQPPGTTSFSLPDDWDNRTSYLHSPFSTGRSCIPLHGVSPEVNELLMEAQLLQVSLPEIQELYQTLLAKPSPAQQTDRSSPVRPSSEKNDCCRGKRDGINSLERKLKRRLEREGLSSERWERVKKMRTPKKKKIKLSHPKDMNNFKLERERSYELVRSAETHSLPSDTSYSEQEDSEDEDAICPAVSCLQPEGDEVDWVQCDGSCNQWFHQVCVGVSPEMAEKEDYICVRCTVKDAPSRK
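Inhibition is measured as reduced NADH fluorescence generation from FDH coupling to formaldehyde release. Truncated KDM5BΔAP at 200 nM final acts on H3K4me3 peptide (12.5 µM in substrate mix) in pH 7.5 HEPES buffer with Tween-20, 30 min, room temperature.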
Numbers stand for hits; – = inactive.

SMILES	KDM5B inh
O=C(CCNc1ncnc2nc[nH]c12)NCc1ccccc1	–
COc1cccc(C(=O)NC2CCCN(c3nc4ncccc4o3)C2)c1 (centres undefined)	–
COc1ccc(C(=O)COc2ccc3c(=O)c(Oc4cccc(OC)c4)c(C)oc3c2)cc1	–
CN(C)C(=O)c1cccnc1OC1CCN(C(=O)c2ccccc2Br)C1 (centres undefined)	–
N#Cc1ccc(CCC(=O)O)cc1	–
CCNc1ncnc2sc3c(c12)CCN(C(=O)NCCOC)C3	28µM
COc1ccc(N2CC(c3noc(-c4cc(C)cc(C)c4)n3)CC2=O)cc1 (centres undefined)	–
Cc1ccc(C(=O)N(Cc2ccco2)Cc2ccco2)cc1	–
Cn1c(N)c(-c2csc(Nc3ccccc3)n2)c(=O)n(C)c1=O	–
COc1cccc(N2CCN(c3nc(C(=O)NCc4cccnc4)cs3)CC2)c1	–
O=C(C1CC1)N1CC[C@](O)(c2ccccc2)[C@H](N2CCCC2)C1	16µM
Cc1ccc(Nc2ncncc2-c2nc(-c3ccccc3)no2)cc1F	–
CC(OC(=O)c1sc2ccccc2c1Cl)C(=O)N1CCNC1=O (centres undefined)	–
COC(=O)c1ccc(NC(=O)Cn2ccn3nc(-c4ccc(OC)cc4)cc3c2=O)cc1	–
COc1ccc(C(=O)C(C)OC(=O)c2cc(OC)cc(OC)c2)cc1 (centres undefined)	–
CN1CC(=O)N(C2CCNCC2)Cc2c1ncnc2N1CCCCC1	–
Cc1cc(C[C@@H]2COC[C@@H]2NC(=O)c2c(-c3ccccc3)noc2C)on1	–
CCN1CCN(c2oc(COc3ccccc3F)nc2C#N)CC1	–
CC(C)(C)CC(=O)NCC(=O)N1CCN(c2ccccn2)CC1	28.2µM
CC(=O)N1CCCN(c2ncnc3c2CN(C2CCNCC2)C(=O)CN3C)CC1	–
CCOc1ccccc1C(=O)N1CCN(c2cc(-c3ccc(F)cc3)[nH]n2)CC1	–
COc1ccc(-c2ccnc3[nH]n(-c4ccccc4)c(=O)c23)cc1	–
Cc1cc(=O)[nH]c(NCCNc2nccc(-c3cccnc3)n2)n1	32µM
O=C(c1ccccc1F)N1CCC(n2cc(-c3nc(-c4ccccc4)no3)nn2)C1 (centres undefined)	–
CCOC(=O)c1ccc(NCc2ccnc(N3CCOCC3)c2)nc1	–
SMILES	KDM5B inh
CN(C)C[C@@H]1CN(Cc2ccccn2)C[C@H]1NC(=O)c1ccc(Cl)cc1	–
Cc1ccc(S(=O)(=O)N2CCCC(C(=O)Nc3ccnc4ccccc34)C2)cc1 (centres undefined)	–
Cc1cnc(CC2CCN(C(=O)C3CC3)C2)n1C1CC1 (centres undefined)	–
COP(=O)(OC)c1nc(-c2cccs2)oc1NCc1ccccc1Cl	–
Cc1nn2c(c1-c1ccccc1Oc1ccccc1)N(C(=O)Cc1ccc(O)cc1)CCC2	–
CNC(=O)c1ccc2c(c1)C1(CCN(CC3CC3)C1)CN2Cc1ccccc1 (centres undefined)	35µM
COc1ncc(-c2cc(C(=O)NCc3cnn(C)c3)c3c(c2)N(C)CCO3)cn1	–
Cc1noc(-c2ccn3c(CNC(=O)c4ccncc4)nnc3c2)n1	–
CCc1ccc(NC(=O)Cn2nc3ccc(S(=O)(=O)C(C)(C)C)nn3c2=O)cc1	–
COCCN1C(=O)CS(=O)(=O)C12CCN(C(=O)c1cccc(OC)c1C)CC2	–
Cc1ccccc1CC(=O)N[C@@H]1CN(S(C)(=O)=O)C[C@H]1CN(C)C	–
O=C(NCCc1ccccc1)c1nc(-c2ccc(Cl)cc2)n2c1CCCCC2	–
Cc1c(-c2ccccc2)[nH]c2c(CNC(=O)c3ccc(=O)n(C)n3)cc(Cl)cc12	–
CC(=O)c1c(C)[nH]c(C(=O)C(C)OC(=O)c2ccc(F)cc2F)c1C (centres undefined)	–
O=C(O)C1CCc2nnc(C3CCCN([S+](=O)([O-])c4cccc(C(F)(F)F)c4)C3)n21 (centres undefined)	–
COc1ccc2ccc(OCc3nc(C(=O)N4CCCNC(=O)C4)co3)cc2c1	–
Cc1noc(C)c1-c1cc2cc(C(C)C)oc2c(-c2cccnc2)n1	32µM
CCC(C)NC(=O)CC1=CSC2=NC(C)=C(C(=O)Nc3ccccc3)C(c3cccc(C)c3)N12 (centres undefined)	–
CCn1cc(C(=O)N2CCOc3c(O)cc(-c4ccccc4C)cc3C2)cn1	–
CCC(CC)=C(C#N)C(=O)NC1CCCC1	–
COc1ccc(NC(=O)c2cc3c(N(C)Cc4ccccc4)nc(C)cn3n2)cc1	31.6µM
Cc1ccc(-c2c(C)sc(NC(=O)CC3(CC(=O)O)CCCC3)c2C(N)=O)cc1C	–
CN(C)C(=O)c1ccc(-c2ccc(N3CCCCCC3)nc2)cc1	28.2µM
O=C(Nc1cccc(F)c1)C1(CCO)CCN(c2ncccn2)C1 (centres undefined)	28µM
CC(=O)c1cn(CC(=O)N2CCCCCC2)c2ccccc12	–
SMILES	KDM5B inh
Clc1cc(NCC2CC2)n2nccc2n1	–
CCOC(=O)c1cnn(-c2ncnc3sc4c(c23)CCC4)c1N	–
COc1cccc(Nc2ccc3c(n2)C(C)(C(=O)NC2CCN(C)CC2)CN(C)C3)c1 (centres undefined)	–
CC(C)(C)c1ccc(NC(=O)c2cccc(CN3CCCC3=O)c2)cc1	–
COc1cccc(CC(=O)N2CC[C@H](CO)[C@H](NC(=O)C3CC3)C2)c1	–
CC(C)(C)C(=O)Nc1ccccc1C(=O)NCc1cccnc1	–
CN1Cc2cccn2CC1CNC(=O)c1ccoc1 (centres undefined)	28µM
O=C1CC2(CCN(S(=O)(=O)c3ccccc3)CC2)Oc2ccccc21	28.2µM
COc1cccc(-c2cccc(COc3cnc4c(ccn4CC(=O)O)c3)c2)c1F	35µM
CC(=O)N1N=C(c2ccsc2)CC1c1ccc2nccnc2c1 (centres undefined)	–
Cc1cccc(/C=C(/C#N)c2nc(-c3ccncc3)cs2)c1	–
COCCOCC1(CNC(=O)Nc2cccnc2)C[C@@H](O)[C@@H](O)C1 (some centres undefined)	–
O=C1NCc2ccccc2CC12CCCN(Cc1ccc(Cl)cc1)C2 (centres undefined)	–
Nc1ncncc1-c1noc([C@@H]2CCCN2Cc2cnc3ccccc3c2)n1	–
COC(=O)CCOc1ccc(S(=O)(=O)Nc2ccc(F)cc2F)cc1	–
COc1cc(CNC(=O)c2cc(C3CC3)nc3onc(C)c23)cc(OC)c1OC	–
O=C(CC[C@@H]1CNC(=O)[C@@H]2C[C@H](NCc3ccccc3)CN12)NCc1ccccc1	–
Cc1oc2ncn(C)c(=O)c2c1C(=O)Nc1ccc(F)cc1	–
O=C1N(CC2CCC2)CCCC1(O)CNCC1CCCCC1 (centres undefined)	–
Cc1cc(=O)n(CC(=O)Nc2cccc(F)c2)c(N(C)Cc2ccccc2)n1	–
COc1ccc(/C=C(/C#N)c2ccc(C(F)(F)F)cn2)cc1O	–
CCC1CCCCN1CCCNC(=O)CCc1cc2cc(OC)ccc2[nH]c1=O (centres undefined)	32µM
Cc1cc(O)c(-c2n[nH]c3c2C(c2ccccc2F)N(CCCO)C3=O)cc1Cl (centres undefined)	–
COC(=O)c1c(-c2csc(NC3CC3)n2)c(C)n(C(C)C)c1C	–
O=C(c1ccoc1)N1CCCCC1c1nc(CCOCC2CC2)no1 (centres undefined)	–
CCn1ncc(C(=O)N[C@@H]2CN(Cc3ccccc3)C[C@H]2CN(C)C)c1C	–
Cc1ccc(S(=O)(=O)N[C@@H]2CN(C)C[C@H]2CN(C)C)cc1F	–
CCNc1ncnc2sc3c(c12)CCN(Cc1ccncc1)C3	25.1µM
O=C(NCCCc1ccccc1)C1(CCO)CCN(c2ncccn2)C1 (centres undefined)	25µM
